# PubChem BioAssay (NCI)
# This is part of a sample that, as a whole, favours compounds with a hit. Of some 83,000 tested, about 20% had one in any assay.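 Plates (96-well) were seeded with cells, treated with compound at one concentration, and incubated for 48 hours before percent growth was determined.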 Values without a mark were called inactive. Calls of active or inactive are those of the source.
# Tested on: NCI/ADR-RES ovarian
# Assay: NCI-60 one-dose screen, 48 h (100 = growth as untreated, 0 = no growth, -100 = all killed)
# Conditions: 1 µM
# Method: Growth inhibition of the NCI/ADR-RES human […] tumor cell line is measured as a screen for anti-cancer activity. Cells are grown in 96 well plates and exposed to the test compound for 48 hours. Compounds are tested at a single concentration, which is 10^-5 M for most compounds. The reported endpoint is percent growth (GI% or GIPRCNT), where numbers from 0 - 100% represent growth inhibition, and numbers from -100% - 0 represent cell death. For example, a value of 40 represents 60% growth inhibition. A value of 0 means no net growth occurred over the course of the experiment. A value of -40 indicates 40% of cells at the beginning of the experiment died by the end of the experiment. A value of -100 means all cells are dead at the end of the experiment.
# NCI-60 Human Tumor Cell Lines Screen was performed using the standard one-dose NCI protocol, which is described in more detail at https://dtp.cancer.gov/discovery_development/nci-60/default.htm.
# Compounds with GIPRCNT values below 10 were considered active. Activity score was based on GIPRCNT using the following formula: […]
# Score is 0 for GIPRCNT values of 100 or above, 50 for GIPRCNT values of 0, and 100 for GIPRCNT values of -100.
row,SMILES,growth
1,CC/C(=C(\c1ccc(O)cc1)c1ccc(OCCNC)cc1)c1ccccc1,103%

# Same assay, conditions: 10 µM
row,SMILES,growth
1,CC/C(=C(\c1ccc(O)cc1)c1ccc(OCCNC)cc1)c1ccccc1,91.1%

# Same assay, conditions: 10 µM unless noted
row,SMILES,growth
1,Nc1nn2c(-c3cc4cc(Br)ccc4oc3=O)ccnc2c1N=Nc1ccc(Br)cc1,14.1%
2,O=C(O)CC1S/C(=N/N=C/c2nc3ccccc3s2)NC1=O (stereo not given),99.3%
3,NS(=O)(=O)c1ccc(N2N=C(c3ccc(NC(=O)Nc4ccccc4)cc3)CC2c2ccc(Br)cc2)cc1 (stereo not given),-83.4% (active)
4,N#CC1=C(c2cccs2)Nc2c(c(-c3ccccc3)nn2-c2ccccc2)C12C(=O)Nc1ccc(Br)cc12 (stereo not given),10.5%
5,CN(C)CCOc1ccc(C(=O)C2[C@H](c3ccc(Cl)cc3)[C@@H](c3ccccc3)NC23C(=O)Nc2ccc(Cl)cc23)cc1 (stereo not given in full),-90.7% (active)
6,O=C(Nc1nc2ccc([N+](=O)[O-])cc2s1)Nc1ccc(Cl)cc1Cl,26.6%
7,C#CCCCNCCNc1ccnc2cc(Cl)ccc12,68.8%
8,COc1ccc2[nH]c(=O)c(CSc3ccccc3Nc3nccc(-c4ccc(C(F)(F)F)cc4)n3)cc2c1,10.5%
9,CC(C)(C)c1cc(-c2cc(-c3ccccc3)[nH]c(=O)c2C#N)cc(C(C)(C)C)c1,25.9%
10,O=C(NNC(=O)c1ccc(OCc2nc3ccc(Cl)cc3[nH]2)cc1)Nc1ccc(Cl)c(Cl)c1,94.1%
11,COc1ccc(NC(=O)CSc2nnc(-c3ccc(-c4nc5ccccc5[nH]4)cc3)o2)cc1,50.1%
12,O=C(CSc1nc2c(c(=O)[nH]1)CCCC2)Nc1ccccc1C(=O)O,112%
13,COc1ccc2oc(=O)c(-c3csc(N/N=C(\C)c4cc(OC)c(OC)c(OC)c4)n3)cc2c1,77.9%
14,COc1ccc(-c2cc(C(=O)N=Nc3c(O)[nH]c4ccc(Cl)cc34)c3ccccc3n2)cc1OC,98.2%
15,COc1ccc(N=Nc2c(N)nn3c(-c4ccc(F)cc4)ccnc23)cc1,74.3%
16,Fc1cccc(CNc2nc(SCCN3CCOCC3)nc3c2cnn3CC(Cl)c2ccc(Br)cc2)c1 (stereo not given),23%
17,NCCCCn1c(SCCc2c[nH]c3ccccc23)nnc1-c1ccc2ccccc2n1,62.3%
18,COc1ccccc1NC(=O)c1ccc(NC(=O)CCl)s1,2.28% (active)
19,COc1ccc(C2=NN(C(=O)[C@H]3[C@@H](c4ccco4)c4sc(=O)[nH]c4S[C@@H]3C)C(c3ccc4ccccc4c3)C2)cc1 (stereo not given in full),26.7%

row,SMILES,growth
1,O=C(Nc1nc2ccccc2s1)Nc1ccccc1Cl,76%
2,O=C(c1ccc(O)cc1)C1[C@H](c2ccc(Cl)cc2)[C@@H](c2ccccc2)NC12C(=O)Nc1ccc(Br)cc12 (stereo not given in full),-37.2% (active)
3,CCCCCCCOc1ccc(S(=O)(=O)Nc2ccc(C)c(F)c2C(=O)O)cc1,94.4%
4,CN(C)c1nc(NCCNS(=O)(=O)c2ccc(C(=O)/C=C/c3ccccc3)cc2)nc(N2CCOCC2)n1,82.4%
5,CCCCN1C(=O)/C(=C\C(=O)c2cc3ccccc3oc2=O)c2ccccc21,67.5%
6,CC[C@]12C=CCN3CC[C@@]4(c5ccc(OC)cc5N(C)[C@H]4[C@@](O)(C(=O)OC)[C@@H]1OC(=O)CCC[P+](c1ccc(OC)cc1)(c1ccc(OC)cc1)c1ccc(OC)cc1)[C@@H]32,79.9%
7,Clc1ccc(-c2nc3ccc(-c4nnc(SCc5ccccc5)o4)cc3[nH]2)cc1,-9.86% (active)
8,O=C(Nc1ccc(-c2ccc3c(c2)NC(=O)/C3=C\c2ccc[nH]2)cc1)Nc1ccc(Cl)c(C(F)(F)F)c1,51.7%
9,CC1CCc2c(sc3nc(SCC(=O)c4cccc(Br)c4)n(-c4ccccc4)c(=O)c23)C1 (stereo not given),35.2%
10,CC(C)(C)C(=O)C1CC(C#N)=C2C=Cc3c(ccc4ccccc34)N21 (stereo not given),81.9%
11,CC1=C(C)C(=O)C(N2CCSCC2)=CC1=O,93.7%
12,COc1ccc(Nc2ncnc3sc4c(c23)CCN(Cc2ccccc2)C4)cc1,76.7%
13,Cc1cc(C)c2[nH]c(=O)c(C(c3nnnn3Cc3ccc4c(c3)OCO4)N3CCN(C)CC3)cc2c1 (stereo not given),108%
14,O=C(NN1C(=O)/C(=C/C=C/c2ccc([N+](=O)[O-])o2)SC1=S)c1ccc(O)cc1,-22.3% (active)
15,COc1cncc(-c2ccc3ncnc(N4CCc5ccc(Cl)cc54)c3c2)c1,1.41% (active)
16,COc1cc(/C=C/C(=O)c2cnn(-c3cc(=O)[nH]c4ccccc34)c2C)cc(OC)c1OC,42.2%
17,COc1cc(CNC(=O)C[C@H](C)CCC=C(C)C)ccc1OCc1cn(-c2ccc(Cl)c(Cl)c2)nn1,36.5%
18,Cc1ccc2nc(COc3ccc(C(=O)NNC(=O)Nc4ccc(Cl)c(C(F)(F)F)c4)cc3)[nH]c2c1,95.8%
19,Fc1ccc(F)c(CNc2nc(SCCN3CCOCC3)nc3c2cnn3CC(Cl)c2ccc(Br)cc2)c1 (stereo not given),22.8%
